The nature of assay [1]: qHTS profiling of the MIPE4 collection as inhibitors of Plasmodium falciparum (DD2) proliferation (AID 743345; call rule not given here). To be noted: P. falciparum Dd2 in erythrocytes, SYBR Green DNA, 72 h; at 28.5 µM (top of the series) unless noted. The essentials: (§1)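 Parasite DNA was quantified by SYBR Green I fluorescence (ex 485, em 535 nm) after overnight lysis in saponin/Triton buffer at room temperature. Cultures at 0.3% parasitemia and 2.5% hematocrit were first exposed to compound for 72 h at 37 C; signals were normalised to artemisinin (0.29 uM) and vehicle wells.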

Assay [2] can be described thus: qHTS profiling of the MIPE4 collection as inhibitors of Plasmodium falciparum (DD2) proliferation (Rep 2) (AID 743346; call rule not given here). To be noted: P. falciparum Dd2 in erythrocytes, SYBR Green DNA, 72 h; at 28.5 µM (top of the series) unless noted. The essentials: as §1
Assay [3] can be described thus: High-throughput drug toxicity screening in the BPDCN cell line Gen2.2 (AID 1224824; call rule not given here;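 also: cells exposed to compounds for 48 h before reading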). As to conditions: Gen2.2 BPDCN cells; at 45.8 µM (top of the series) unless noted. The essentials:
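CellTiter-Glo luminescence after 48 h compound exposure of Gen2.2 cells; percent activity set with DMSO as 100% and bortezomib (9.2 uM final) as 0%. Cells seeded at 500 per well, RPMI + 10% FBS, 37 °C.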

Assay [4] in a line: High-throughput drug toxicity screening in the BPDCN cell line Cal-1 (AID 1224825; call rule not given here). To be noted: Cal-1 BPDCN cell viability, qHTS; at 45.8 µM (top of the series) unless noted. The essentials:
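Viability of the BPDCN line Cal-1 is measured as ATP-based luminescence (CellTiter-Glo) following 48 h incubation with compounds. Percent activity uses DMSO-treated wells as 100% and 9.2 uM bortezomib as 0%.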

Assay [5] can be described thus: qHTS assay for measurement of the activity of small molecule inhibitors on Zika virus induced Caspase-3 activity in human iPSC derived neural progenitor cells (hNPCs) (AID 1224857). Also: % of control where 0% means no effect; nearly all actives have a fitted effect of over 65% in size. The essentials:
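Caspase-3/7 induction by a 6-hour ZIKV infection was quantified with a luminescent Caspase-Glo 3/7 reagent incubated 30 minutes at room temperature. Compounds were preincubated with hNPCs for 1 hour; inhibition was calculated against uninfected and infected control wells.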

Assay [6] can be described thus: qHTS assay for measurement of the activity of small molecule inhibitors on Zika virus induced Caspase-3 activity in human astrocytoma cells (AID 1224859).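 Also: plate controls were ZIKV-infected untreated cells for no effect and uninfected cells for full effect.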 The essentials: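 In SNB-19 cells plated at 250 cells/well and grown 16-20 h, compounds were applied 1 h before ZIKV (2 FFU/cell). Six hours later caspase-3/7 luminescence was recorded.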
A short description of assay [7]: qHTS Screen of the MIPE 4.0 Collection Against Ewings Sarcoma (RDES) (AID 1259252). Also: nearly all actives have a fitted effect of over 35% in size. Also: potency is read from the fitted curve at half-maximal effect. The essentials: (§2)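 Compound titrations go onto adherent log-phase cells 4 h after seeding, incubate 48 h at 37C, then CellTiter-Glo luminescence reports viability relative to DMSO and cell-free controls.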
The nature of assay [8]: qHTS Screen of the MIPE 4.0 Collection Against Ewings Sarcoma (TC71) (AID 1259253). Also: nearly all actives have a fitted effect of over 40% in size. Also: potency is read from the fitted curve at half-maximal effect. The essentials:
as §2

A short description of assay [9]: qHTS Screen of the MIPE 4.0 Collection Against Ewings Sarcoma (EW8) (AID 1259255). Also: nearly all actives have a fitted effect of over 35% in size. Also: potency is read from the fitted curve at half-maximal effect.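 As to viability: 100% = DMSO-treated cells and 0% = medium-only wells without cells.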 The essentials:
as §2

Assay [10] in a line: qHTS profiling of the MIPE4 collection as inhibitors of Plasmodium falciparum (HB3) proliferation (AID 743347; call rule not given here;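 also: plate controls were DMSO vehicle wells for no effect and artemisinin wells for full effect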). As to conditions: P. falciparum HB3 in erythrocytes, SYBR Green DNA, 72 h; at 28.5 µM (top of the series) unless noted. The essentials:
as §1

From PubChem BioAssay (NCATS) come the findings set out here.

Results filed as inconclusive are left out. Activity calls are given as the source filed them. Unless noted, calls follow the shape of the dose curve; as a rule, active = well fitted inhibition curve with a large enough effect; inconclusive = small, poorly fitted or top-dose-only effect; inactive = no such curve, though single readings can be large or run the other way.

The compound `C=C[C@@H]1CN2CCC1C[C@H]2[C@H](O)c1ccnc2ccc(OC)cc12` (some centres not stated) gave a parasite growth remaining, % of DMSO control (lower = more inhibition) in [1] of 9.84%. For the same compound, in assay [2], the parasite growth, % of control (lower = inhibition) worked out at 15.1%. The cell viability, % of control (lower = more cytotoxic) in assay [3] was 111%. Besides, the viability (% of control) in assay [4] was 70%. Further, the Potency entry in assay [5], in assay [6], in [7], in assay [8] and in assay [9] was “inactive” in each case.

`c1coc(CNc2ncnc3nc[nH]c23)c1` had a parasite growth remaining, % of DMSO control (lower = more inhibition) in assay [1] of 26.3%. Moreover, the cell viability, % of control (lower = more cytotoxic) in assay [3] came out at 90.9%. For the same compound, the viability (% of control) in assay [4] stood at 102%. The Potency entry in assay [5], in [6], in [7], in assay [8] and in [9] was “inactive” in each case.

Take `COc1cc2c(cc1OC)[C@@H]1C(=O)c3ccc4c(c3O[C@@H]1CO2)C=CC(C)(C)O4`: in [1], the parasite growth remaining, % of DMSO control (lower = more inhibition) stood at 91.2%. For the same compound, the parasite growth, % of control (lower = inhibition) in [2] turned out to be 39.7%. In [10], the growth, % of control was determined as 47.7%. Also, the cell viability, % of control (lower = more cytotoxic) in [3] worked out at 7.01%. In addition, the viability (% of control) in assay [4] is 3.79%. For the same compound, the Potency entry in [5] and in assay [6] was “inactive” each time. The Potency in [7] was 23.5 µM (active); in assay [8], 23.5 µM (active); in assay [9] it was 33.2 µM (active).

On to `C=C1CCC2[C@](C)(CO)C(O)CC[C@]2(C)C1CC=C1C(=O)OCC1O` (some centres not stated), for which, in assay [1], the parasite growth remaining, % of DMSO control (lower = more inhibition) worked out at 85.2% [at 57.5 µM]. In [2], this compound gave a parasite growth, % of control (lower = inhibition) of 92.9% [at 57.5 µM]. The growth, % of control in [10] amounted to 46.9% [at 57.5 µM]. Further, in assay [3], the cell viability, % of control (lower = more cytotoxic) is 83.8% [at 92.2 µM]. In [4], the viability (% of control) came to 110% [at 92.2 µM]. In addition, the Potency result in [5], in assay [6], in assay [7], in assay [8] and in [9] was “inactive” in each case.

Turning to `CC(=O)O[C@H]1C[C@@H]2CC[C@H]3[C@H]4C[C@H]([N+]5(C)CCCCC5)[C@@H](OC(C)=O)[C@@]4(C)CC[C@@H]3[C@@]2(C)C[C@H]1N1CCCCC1`, the parasite growth remaining, % of DMSO control (lower = more inhibition) in [1] amounted to 64%. Further, the parasite growth, % of control (lower = inhibition) in [2] came to 37.1%. The compound further showed a growth, % of control in [10] of 71.6%. For the same compound, the cell viability, % of control (lower = more cytotoxic) in [3] is 216%. For the same compound, the viability (% of control) in assay [4] was found to be 123%. In addition, the Potency entry in [5] and in [6] was “inactive” each time. For the same compound, the Potency in assay [7] is 7.43 µM (active); in assay [8], 7.43 µM (active); in assay [9], 8.33 µM (active).

With `CNC(=O)c1cccc(-c2ccc3c(N4CCOC[C@H]4C)nc(N4CCOC[C@H]4C)nc3n2)c1`, in assay [1], the parasite growth remaining, % of DMSO control (lower = more inhibition) is 17.5%. The compound also yielded a parasite growth, % of control (lower = inhibition) in assay [2] of 9.01%. This compound also showed a growth, % of control in assay [10] of 5.12%. Further, the cell viability, % of control (lower = more cytotoxic) in [3] amounted to 20.8%. For the same compound, the viability (% of control) in assay [4] was found to be 20.9%. Moreover, the Potency entry in [5] and in [6] was “inactive” in each case. For the same compound, the Potency in [7] was 0.0833 µM (active); in assay [8] it was 0.0662 µM (active); in assay [9] it was 0.0935 µM (active).

The compound `Cn1cc(C2=C(c3c4n(c5ccccc35)CCC(CN)C4)C(=O)NC2=O)c2ccccc21` (configuration not stated) came in with a parasite growth remaining, % of DMSO control (lower = more inhibition) in assay [1] of 5.71%. The same compound displayed a parasite growth, % of control (lower = inhibition) in assay [2] of 11%. In [10], this compound gave a growth, % of control of 3.72%. Besides, in assay [3], the cell viability, % of control (lower = more cytotoxic) turned out to be 3.32%. In [4], the viability (% of control) came out at 2.84%. The Potency entry in [5] and in [6] was “inactive” each time. Further, the Potency in assay [7] is 16.6 µM (active); in assay [8], 16.6 µM (active); in assay [9], 18.7 µM (active).

For `C[C@@H](NCc1cc2ccccc2[nH]1)c1cccc2ccccc12`, the parasite growth remaining, % of DMSO control (lower = more inhibition) in assay [1] was found to be 83.3%. In assay [2], this compound came in with a parasite growth, % of control (lower = inhibition) of 71.9%. For the same compound, the growth, % of control in assay [10] came out at 36.4%. The cell viability, % of control (lower = more cytotoxic) in [3] amounted to 171%. Moreover, the viability (% of control) in [4] stood at 108%. For the same compound, the Potency result in assay [5], in [6], in [7], in assay [8] and in [9] was “inactive” in each case.
